Records with an inconclusive call do not appear. Entries that show only a call come without a potency. Values without a mark were called inactive. Active and inactive are the calls of the source. Calls come from the whole dose curve.

Peroxisome proliferator-activated receptor gamma (Homo sapiens), sequence (P37231 whole entry, looked up): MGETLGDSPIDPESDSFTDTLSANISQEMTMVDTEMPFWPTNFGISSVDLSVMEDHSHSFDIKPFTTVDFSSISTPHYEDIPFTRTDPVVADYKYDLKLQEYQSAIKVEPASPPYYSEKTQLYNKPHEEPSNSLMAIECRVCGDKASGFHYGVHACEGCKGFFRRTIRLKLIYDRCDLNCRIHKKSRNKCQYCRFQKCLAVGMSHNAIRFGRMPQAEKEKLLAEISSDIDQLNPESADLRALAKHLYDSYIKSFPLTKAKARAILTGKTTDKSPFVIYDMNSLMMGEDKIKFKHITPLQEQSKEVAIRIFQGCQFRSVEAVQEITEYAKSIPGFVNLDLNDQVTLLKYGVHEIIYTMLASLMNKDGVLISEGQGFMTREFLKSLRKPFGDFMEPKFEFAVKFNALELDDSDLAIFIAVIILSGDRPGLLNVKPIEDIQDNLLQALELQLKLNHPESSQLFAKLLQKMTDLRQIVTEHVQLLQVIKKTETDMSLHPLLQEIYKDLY

This experiment addresses Peroxisome proliferator-activated receptor gamma (Homo sapiens) (UniProt P37231). Nature of the experiment: qHTS assay to identify small molecule antagonists of the peroxisome proliferator-activated receptor gamma (PPARg) signaling pathway (AID 743191). Note: nearly all actives have a fitted effect of over 30% in size. Conditions: HEK293H PPARg-UAS-bla, beta-lactamase ratio, antagonist, 17 h; series mostly up to 62.6 µM. An excerpt: U.S. Tox21 Program National Center for Advancing Translational Sciences [NCATS] NIH Chemical Genomics Center [NCGC] U.S. Environmental Protection Agency [EPA] National Institutes of Environmental Health Sciences [NIEHS] National Toxicology Program [NTP] U.S. Food and Drug Administration [FDA] Tox21 Assay Overview: The peroxisome proliferator-activated receptors (PPARs) are lipid-activated transcription factors of the nuclear receptor superfamily with three distinct subtypes namely PPAR alpha, PPAR delta (also called PPAR beta) and PPAR gamma (PPARg). All these subtypes heterodimerize with Retinoid X receptor (RXR) and these heterodimers regulate transcription of various genes. PPAR-gamma receptor (glitazone receptor) is involved in the regulation of glucose and lipid metabolism. To identify the compounds that inhibit PPAR-gamma signaling, GeneBLAzer PPAR gamma UAS-bla HEK293H cell line (Invitrogen, Carlsbad, CA, USA) containing a beta-lactamase reporter gene under control of an Upstream Activator Sequence (UAS) was used to screen the Tox21 compound library.
Tox21 Assay Protocol Summary: PPARg-bla cells were dispensed at 3000 cells/6uL/well in 1536-well black wall/clear bottom plates using a Multidrop Combi (Thermo Fisher Scientific, Waltham, MA) dispenser. After the assay plates were incubated at 37C and 5% CO2 for 5 h, 23 nL of compounds dissolved in DMSO, positive controls or DMSO only was transferred to the assay plate by a Pintool station (Kalypsys, San Diego, CA). The assay plates were incubated at 37C for 17 h. After 1 uL of LiveBLAzerTM B/G FRET substrate was added using a Bioraptr Flying Reagent Dispenser (FRD) workstation (Beckman Coulter, Indianapolis, IN, USA), the plates were incubated at room temperature for 1 h, and fluorescence intensity was measured by an Envision plate reader (PerkinElmer, Shelton, CT).
On to `CCCCC(CC)COC(=O)c1ccccc1O` (stereo not given), for which the Potency result is “inactive”.

For the molecule `Cc1cc2c(cc1S(N)(=O)=O)S(=O)(=O)CCC2`, the Potency result is “inactive”.

Take `CCC(C)C1CCCCC1=O` (stereo not given): the Potency entry was “inactive”.

Regarding `CN1CCCC1`, the Potency entry is “inactive”.

Take `CC1(C)C(O)C(C)(C)C1O` (stereo not given): the Potency result is “inactive”.

In the case of `Cc1c(NC(C)C)c(=O)n(-c2ccccc2)n1C`, the Potency entry is “inactive”.

Take `Cc1c(O)cccc1O`: the Potency result was “inactive”.

As to `C=CCS(=O)(=O)O`, the Potency entry is “inactive”.

Turning to `C=C(C)CS(=O)(=O)O`, the Potency entry is “inactive”.

For `CC(C)(O)C(=O)c1ccccc1`, the Potency result is “inactive”.

As for `CC(C)NCCCC1(C(N)=O)c2ccccc2-c2ccccc21`, the Potency entry was “inactive”.

In the case of `CCc1nccnc1CC`, the Potency result is “inactive”.

Regarding `NS(=O)(=O)c1ccc(C(=O)O)cc1`, the Potency result is “inactive”.

Take `CCCN(CCC)CCc1cccc2c1CC(=O)N2`: the Potency result is “inactive”.

Regarding `CC(C)NC(=O)NC(C)C`, the Potency entry was “inactive”.

With `CN1CCC(=C2c3ccccc3CC(=O)c3sccc32)CC1`, the Potency entry was “inactive”.

For `CC1=CC(C)C(C=O)CC1` (stereo not given), the Potency result was “inactive”.

Consider `CCCCNC(=O)NCCCC`, for which the Potency result was “inactive”.

On to `CN1N=C(C(N)=O)CCC1=O`, for which the Potency entry is “inactive”.

`c1cnc(N2CCN(Cc3ccc4c(c3)OCO4)CC2)nc1`: the Potency result is “inactive”.

Consider `CCCCCCCCCCCCN(CCCCCCCCCCCC)CCCCCCCCCCCC`, for which the Potency result was “inactive”.

Take `CCCCCCCCCCCC`: the Potency result is “inactive”.

Consider `COC(=O)C1=C(C)NC(C)=C(C(=O)OC)C1c1ccccc1[N+](=O)[O-]`, for which the Potency result is “inactive”.

Consider `CO[Si](CCCOCC1CO1)(OC)OC` (stereo not given), for which the Potency entry was “inactive”.

For the molecule `CCCCCCCCCCCCCCCCC`, the Potency result is “inactive”.

Regarding `CCCCCCCCS(=O)(=O)Cl`, the Potency entry was “inactive”.

Take `NCCCNCCSP(=O)(O)O`: the ratio activity, negative = inhibition is -8.68% [at 13.2 µM].

As for `CC(C[N+](C)(C)C)OC(N)=O` (stereo not given), the Potency result was “inactive”.

On to `O=c1[nH]c(=O)n([C@H]2C[C@H](O)[C@@H](CO)O2)cc1I`, for which the Potency result is “inactive”.

Turning to `C[C@H]1C[C@@H](O)CC(C)(C)C1`, the Potency entry was “inactive”.

Consider `COCCc1ccc(OCC(O)CNC(C)C)cc1` (stereo not given), for which the Potency entry was “inactive”.

As to `O=C1CC2CC1C1CCCC21` (stereo not given), the Potency result is “inactive”.

Regarding `CCO[Si](CCC1CCC2OC2C1)(OCC)OCC` (stereo not given), the Potency result is “inactive”.

As for `N[C@@H](C(=O)N[C@@H]1C(=O)N2C(C(=O)O)=C(Cl)CS[C@H]12)c1ccccc1`, the ratio activity, negative = inhibition is 6.67% [at 13.2 µM].

For `O=C1CCCN1C1CCCCC1`, the Potency entry is “inactive”.

Turning to `C[C@H](NC(CCc1ccccc1)C(=O)O)C(=O)N1CCC[C@H]1C(=O)O` (stereo not given in full), the Potency entry was “inactive”.

For `CCOC(C)(C)C`, the Potency entry is “inactive”.

Consider `Nc1ccc(S(=O)(=O)Nc2ccnn2-c2ccccc2)cc1`, for which the Potency entry was “inactive”.

In the case of `O=C(O)COc1nn(Cc2ccccc2)c2ccccc12`, the Potency entry was “inactive”.

Take `Nc1cc(=O)[nH]c(N)n1`: the Potency entry is “inactive”.
